Consider 20 molecules from PubChem BioAssay (NCATS).

In experiment [1] the target is Cytochrome P450 2C9 (Homo sapiens) (UniProt P11712). The experiment can be described thus: qHTS Assay for Inhibitors and Substrates of Cytochrome P450 2C9 (AID 883). For activity change, negative = inhibition: % is set by controls: 0 for no effect and ±100 for the full control effect. Note: nearly all actives have a fitted effect of over 60% in size. Note: potency is the fitted concentration of half-maximal effect. In short, it runs like this: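 CYP2C9 deoxyluciferin hydroxylation, 37C, 60 min with NADPH regeneration; 10nM enzyme, 100uM Luciferin-H (KM). Glo detection reagent stopped reaction; luminescence normalized to sulphaphenazole (57uM) full inhibition.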
Cytochrome P450 2C9 (Homo sapiens), sequence (P11712 whole entry, looked up): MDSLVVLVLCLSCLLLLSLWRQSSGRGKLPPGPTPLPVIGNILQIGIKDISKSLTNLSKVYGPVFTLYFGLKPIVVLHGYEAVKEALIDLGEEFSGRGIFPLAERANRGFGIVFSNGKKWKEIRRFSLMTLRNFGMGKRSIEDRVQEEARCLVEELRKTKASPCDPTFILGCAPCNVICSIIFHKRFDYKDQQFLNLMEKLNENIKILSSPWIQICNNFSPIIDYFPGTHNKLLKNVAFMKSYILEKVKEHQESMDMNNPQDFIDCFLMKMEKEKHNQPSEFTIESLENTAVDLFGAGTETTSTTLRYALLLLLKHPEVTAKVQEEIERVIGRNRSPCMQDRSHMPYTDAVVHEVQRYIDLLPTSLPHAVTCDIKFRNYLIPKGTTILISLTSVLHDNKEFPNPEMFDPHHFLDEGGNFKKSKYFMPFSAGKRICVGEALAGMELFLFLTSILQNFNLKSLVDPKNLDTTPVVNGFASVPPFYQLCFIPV

Experiment [2] concerns the target Cytochrome P450 3A4 (Homo sapiens) (UniProt P08684). Briefly: qHTS Assay for Inhibitors and Substrates of Cytochrome P450 3A4 (AID 884). For activity change, negative = inhibition: series mostly up to about 57 µM; % is set by controls: 0 for no effect and ±100 for the full control effect. Note: nearly all actives have a fitted effect of over 50% in size. Note: potency is the fitted concentration of half-maximal effect. In short, it runs like this: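 Luminescent readout of luciferin produced by CYP3A4 (20 nM) dealkylation of Luciferin-PPXE, 25 uM (its KM). NADPH-driven reaction ran 60 min at RT after 10 min compound preincubation; data scaled to 57 uM ketoconazole as 100% inhibition.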

For experiment [3] the target is unchanged. The experiment can be described thus: qHTS Assay for Activators of Cytochrome P450 3A4 (AID 885). Note: nearly all actives have a fitted effect of over 65% in size. A digest of the protocol: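 Luminescent readout of luciferin formed from 25 uM Luciferin-PPXE (KM level) by 20 nM CYP3A4 in 200 mM KPO4, with 60 min NADPH-driven reaction at room temperature after 10 min compound exposure. Ketoconazole (57 uM) defined 100% inhibition.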

Experiment [4] deals with Cytochrome P450 2D6 (Homo sapiens) (UniProt P10635). Briefly: qHTS Assay for Inhibitors and Substrates of Cytochrome P450 2D6 (AID 891).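 For activity change, negative = inhibition: luciferin methyl ether substrate demethylated by CYP2D6 with NADPH regeneration; % is set by controls: 0 for no effect and ±100 for the full control effect.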 Note: nearly all actives have a fitted effect of over 60% in size. Note: potency is the fitted concentration of half-maximal effect. In short, it runs like this:
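Luminescent read-out of luciferin formed by 5 nM human CYP2D6 demethylating 30 uM Luciferin-ME EGE (Km level) over 60 min at room temperature after NADPH regeneration addition. Data normalized to full inhibition by 1.43 uM quinidine.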

Experiment [5] addresses Cytochrome P450 2C19 (Homo sapiens) (UniProt P33261). The experiment can be described thus: qHTS Assay for Inhibitors and Substrates of Cytochrome P450 2C19 (AID 899). Note: nearly all actives have a fitted effect of over 60% in size. Note: potency is the fitted concentration of half-maximal effect. A digest of the protocol:
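In 50mM KPO4, the reaction held 5nM enzyme and KM-level (10uM) Luciferin-H EGE; it ran 60 min at 37C after NADPH regeneration and a 10 min compound preincubation. Luminescence values were scaled to 57uM ketoconazole as complete inhibition.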
On the technique in general: Quantitative high-throughput screening tests each substance at several concentrations.

Where “and” joins values, the source holds several entries; their conditions need not be identical. Equal values may be shown once. Unmarked numbers belong to inactive results. Inconclusive results are not listed. Calls of active or inactive are those of the source. Calls come from the whole dose curve; as a rule, active = well fitted curve in the direction sought with a large enough effect; inconclusive = small, poorly fitted or top-dose-only effect, or another doubt; inactive = no such curve, though single readings can be large; an effect the other way counts as inactive or inconclusive.

Cytochrome P450 2C19 (Homo sapiens), sequence (P33261 whole entry, looked up): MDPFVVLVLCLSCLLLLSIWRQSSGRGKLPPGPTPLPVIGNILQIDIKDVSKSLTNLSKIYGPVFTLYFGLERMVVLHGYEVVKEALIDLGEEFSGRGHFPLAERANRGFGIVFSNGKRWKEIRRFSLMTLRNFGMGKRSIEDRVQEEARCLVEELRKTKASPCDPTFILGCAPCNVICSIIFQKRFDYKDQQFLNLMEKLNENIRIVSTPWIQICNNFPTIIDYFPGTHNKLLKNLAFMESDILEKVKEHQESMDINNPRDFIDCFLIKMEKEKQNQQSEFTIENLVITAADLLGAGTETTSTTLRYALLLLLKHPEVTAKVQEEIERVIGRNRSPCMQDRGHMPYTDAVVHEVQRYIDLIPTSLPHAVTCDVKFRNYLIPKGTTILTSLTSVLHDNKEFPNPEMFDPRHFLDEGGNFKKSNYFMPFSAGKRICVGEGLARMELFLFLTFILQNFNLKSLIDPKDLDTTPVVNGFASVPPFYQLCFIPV
Cytochrome P450 3A4 (Homo sapiens), sequence (P08684 whole entry, looked up): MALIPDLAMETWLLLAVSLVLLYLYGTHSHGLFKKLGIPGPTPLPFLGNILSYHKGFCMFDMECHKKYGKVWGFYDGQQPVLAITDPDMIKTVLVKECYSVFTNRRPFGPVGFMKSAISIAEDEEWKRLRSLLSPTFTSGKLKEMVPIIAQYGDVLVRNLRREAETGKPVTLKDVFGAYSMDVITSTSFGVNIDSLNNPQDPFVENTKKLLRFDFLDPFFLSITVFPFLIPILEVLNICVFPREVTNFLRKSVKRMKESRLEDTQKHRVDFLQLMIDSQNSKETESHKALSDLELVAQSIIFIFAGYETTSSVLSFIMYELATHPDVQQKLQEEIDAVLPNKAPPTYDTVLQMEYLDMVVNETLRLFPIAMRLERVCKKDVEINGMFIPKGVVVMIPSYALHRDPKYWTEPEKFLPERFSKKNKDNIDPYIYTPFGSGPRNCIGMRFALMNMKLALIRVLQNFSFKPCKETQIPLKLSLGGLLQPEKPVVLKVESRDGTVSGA
Cytochrome P450 2D6 (Homo sapiens), sequence (P10635 whole entry, looked up): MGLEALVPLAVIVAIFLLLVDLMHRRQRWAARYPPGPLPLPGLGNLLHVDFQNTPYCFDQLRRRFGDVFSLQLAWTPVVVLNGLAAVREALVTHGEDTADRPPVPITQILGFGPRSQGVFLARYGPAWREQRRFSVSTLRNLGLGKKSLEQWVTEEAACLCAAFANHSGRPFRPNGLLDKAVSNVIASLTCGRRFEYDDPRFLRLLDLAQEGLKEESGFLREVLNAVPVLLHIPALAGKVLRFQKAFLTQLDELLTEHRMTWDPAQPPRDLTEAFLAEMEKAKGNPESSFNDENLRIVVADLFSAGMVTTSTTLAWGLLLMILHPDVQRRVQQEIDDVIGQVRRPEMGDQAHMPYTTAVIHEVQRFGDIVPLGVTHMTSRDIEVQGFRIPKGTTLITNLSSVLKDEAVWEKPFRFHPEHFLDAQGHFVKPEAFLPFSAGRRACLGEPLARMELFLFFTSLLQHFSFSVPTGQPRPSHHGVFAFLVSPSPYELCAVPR

Consider `COC(=O)NC(c1cccc(C)c1)[C@]1(C(C)=O)CCOC1=O` (some centres not stated), for which the Potency in experiment [1] was 3.16 µM (active); in experiment [2], 0.0316 µM (active); in experiment [5] it was 0.0398 µM (active). In experiment [3], the activity change, positive = activation was -88.5% [at 11.4 µM]. In addition, the Potency result in experiment [4] is “inactive”.

Regarding `CCCCCCC(=O)Cc1cc(OC)c(OC)cc1/C=C(/C(C)=O)C(=O)OC`, the Potency result in experiment [1] and in experiment [4] was “inactive” throughout. Also, the Potency was 3.98 µM (active) in experiment [2] and 2 µM (active) in experiment [5]. Further, the activity change, positive = activation in experiment [3] was -68.2% [at 11.4 µM].

Regarding `COC(=O)C1=C(C)N(Cc2ccccc2)C2=C3C(=O)N(C)C(=O)C3[C@@](O)(C(=O)OC)C(=O)N2C1c1ccccc1` (some centres not stated), the Potency result in experiment [1], in experiment [4] and in experiment [5] was “inactive” throughout. In experiment [2], the activity change, negative = inhibition is -21.3% [at 11.4 µM]. Moreover, the activity change, positive = activation in experiment [3] is -32.3% [at 11.4 µM].

Regarding `CC(=O)OCC1OC(c2cc(C)cc(C)c2)C=CC1OC(C)=O` (configuration not stated), the Potency result in experiment [1] and in experiment [4] was “inactive” in each case. The Potency in experiment [2] was 3.16 µM (active). Moreover, the activity change, positive = activation in experiment [3] is -86.4% [at 11.4 µM].

Turning to `COC(=O)NC(CC(C)=O)c1ccc2c(c1)OCO2` (configuration not stated), the Potency entry in experiment [1], in experiment [4] and in experiment [5] was “inactive” throughout. Also, in experiment [2], the Potency is 3.98 µM (active). Also, the activity change, positive = activation in experiment [3] was -67.3% [at 11.4 µM].

As for `CC1(C)OC(C(O)(c2ccccc2)c2ccccc2)C(C(O)(c2ccccc2)c2ccccc2)O1` (configuration not stated), the Potency result in experiment [1] and in experiment [4] was “inactive” each time. The Potency in experiment [2] was 2.51 µM (active). Further, the activity change, positive = activation in experiment [3] is -63.1% [at 11.4 µM].

Regarding `CN(C)c1cccc(OC2C=CC(C#Cc3ccccc3)OC2CO)c1` (configuration not stated), the Potency entry in experiment [1] and in experiment [4] was “inactive” each time. Besides, the Potency in experiment [2] and in experiment [5] was 3.98 µM (active) each time. Also, in experiment [3], the activity change, positive = activation was -83.1% [at 11.4 µM].

`Cc1cc2c(nc1C)CCCN2C[C@H](O)CN1CCCc2nc(-c3ccc(Br)cc3)ccc21`: the Potency in experiment [1] is 2.51 µM (active); in experiment [2] it was 3.98 µM (active); in experiment [4], 3.16 µM (active). In addition, in experiment [3], the activity change, positive = activation was -65% [at 11.4 µM] and -47.8% [at 11.4 µM].

As to `CC1CCC2C(=O)N3C(CCC(C)[C@@H]3c3cccc(N4CCOCC4)c3)C(=O)N2C1c1cccc(Br)c1` (some centres not stated), the Potency in experiment [1] was 2.51 µM (active); in experiment [2], 0.0251 µM (active). Also, the activity change, positive = activation in experiment [3] was -62% [at 11.4 µM]. Also, the Potency entry in experiment [4] was “inactive”.

Regarding `COC(=O)C1=C2N(Cc3ccccc3)C(C)=C(C(=O)OC)C(c3ccccc3)N2C(=O)[C@](O)(C(=O)OC)C1` (some centres not stated), the Potency result in experiment [1] and in experiment [4] was “inactive” throughout. Also, the activity change, negative = inhibition in experiment [2] was -26.5% [at 11.4 µM]. Further, in experiment [3], the activity change, positive = activation was -51.3% [at 11.4 µM].

Regarding `CCOC(=O)OCC1OC(CCc2ccccc2)CCC1Oc1ccc(OC)cc1` (configuration not stated), the Potency entry in experiment [1] and in experiment [4] was “inactive” each time. Moreover, the Potency in experiment [2] was 3.98 µM (active). Also, in experiment [3], the activity change, positive = activation is -68.7% [at 11.4 µM].

In the case of `C=CCOC(=O)C(C(C)=O)C(NC(=O)OC)c1ccc(F)cc1` (configuration not stated), the Potency result in experiment [1] and in experiment [4] was “inactive” each time. Further, in experiment [2], the Potency is 3.16 µM (active). The activity change, positive = activation in experiment [3] was -78% [at 11.4 µM].

For `CC(=O)OCC1OC(C#Cc2ccccc2Cl)C=CC1OC(C)=O` (configuration not stated), the Potency entry in experiment [1] and in experiment [4] was “inactive” throughout. Also, the Potency in experiment [2] was 3.98 µM (active); in experiment [5] it was 3.16 µM (active). In addition, the activity change, positive = activation in experiment [3] is -76.5% [at 11.4 µM].

As to `COC(=O)C1=C(C)N(Cc2ccccc2)[C@]23O[C@](C(=O)OC)(C(=O)N2C1c1ccccc1)C1CCCC(=O)C13` (some centres not stated), the Potency entry in experiment [1], in experiment [4] and in experiment [5] was “inactive” in each case. In addition, the activity change, negative = inhibition in experiment [2] was -22.3% [at 11.4 µM]. In experiment [3], the activity change, positive = activation was -50.6% [at 11.4 µM].

Consider `COC(=O)N(/C=C/c1ccc(OC)cc1)CCc1ccc(OC)c(OC)c1`, for which the Potency in experiment [1] was 3.16 µM (active); in experiment [2], 3.98 µM (active); in experiment [5] it was 3.98 µM (active). In experiment [3], the activity change, positive = activation was -93.3% [at 11.4 µM]. Further, the Potency entry in experiment [4] was “inactive”.

`COC(=O)NC(/C(C(=O)OC)=C(\C)NCc1ccccc1)c1ccc(F)cc1` (configuration not stated): the Potency in experiment [1] is 2.51 µM (active); in experiment [2], 3.16 µM (active); in experiment [4] it was 1 µM (active); in experiment [5] it was 0.251 µM (active). In addition, the activity change, positive = activation in experiment [3] is -71.8% [at 11.4 µM].

For the molecule `CCOC(=O)OCC1OC(c2cc(C)cc(C)c2)C=CC1OC(=O)OCC` (configuration not stated), the Potency result in experiment [1] and in experiment [4] was “inactive” each time. In addition, in experiment [2], the Potency is 3.98 µM (active). In addition, the activity change, positive = activation in experiment [3] is -69.3% [at 11.4 µM].

As to `COc1ccc(OCC2Cc3c(-c4ccccc4)nc4c(c3CO2)CN(CCOc2ccccc2)CC4)cc1` (configuration not stated), the Potency entry in experiment [1], in experiment [4] and in experiment [5] was “inactive” each time. The Potency in experiment [2] was 3.98 µM (active). The activity change, positive = activation in experiment [3] is -83.6% [at 11.4 µM].

In the case of `COC(=O)C1=C(C)N(Cc2ccccc2)C2=C(C(=O)c3ccccc3)C(c3ccccc3)[C@@](O)(C(=O)OC)C(=O)N2C1c1ccccc1` (some centres not stated), the Potency entry in experiment [1], in experiment [4] and in experiment [5] was “inactive” throughout. Further, the activity change, negative = inhibition in experiment [2] was -22.8% [at 11.4 µM]. Also, in experiment [3], the activity change, positive = activation is -54.4% [at 11.4 µM].

Consider `Cc1cc(C)cc(C#CC2C=CC(Oc3ccc(C4CCCC4)cc3)C(CO)O2)c1` (configuration not stated), for which the Potency entry in experiment [1], in experiment [4] and in experiment [5] was “inactive” in each case. Moreover, the Potency in experiment [2] was 3.98 µM (active). Moreover, in experiment [3], the activity change, positive = activation is -81.6% [at 11.4 µM].
